Source: PubChem BioAssay AID1458 (National Center for Advancing Translational Sciences (NCATS), 2008)
In all, about 210,000 compounds went through this assay and about 5,900 (2.8%) were called active. Inconclusive results (about 5%) are left out. Only a selection was taken, and actives are over-represented in it overall. A number with no mark means an inactive call. The call rests on the fitted dose curve; in most records, active means well fitted activation curve with a large enough effect; inconclusive means small, poorly fitted or top-dose-only effect; inactive means no such curve, though single readings can be large or run the other way.

assay: qHTS Assay for Enhancers of SMN2 Splice Variant Expression; settings: HEK293 SMN2-luciferase splicing reporter, luminescence, 30-36 h; series mostly up to 46.1 µM; activity change, positive = activation: at the top concentration; further: nearly all actives have a fitted effect of over 55% in size; on activity change, positive = activation: % of control where 0% means no effect
Outline: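 HEK293 cells carry an SMN2 […]–luciferase reporter in which exon 7 inclusion puts luciferase in frame. Cells were plated 10-12 h before compound addition, then incubated 30-36 h at 37C. ONE-Glo luminescence was read; sodium butyrate at 4.5 mM final served as control.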
Potency means the concentration at half of the fitted maximal effect.

SMILES | activity change, positive = activation | Potency
COc1ccc(C2=NOC3(CC(=O)N(c4ccc(C)cc4)C3=O)C2)cc1 (configuration not stated) | -1.53% | –
O=C(CSc1oc(-c2ccccc2)nc1S(=O)(=O)c1ccc(Br)cc1)NC1CCCCC1 | -5.27% | –
NC(=O)c1sc(-c2ccsc2)cc1N | 14.9% | –
COC(=O)c1nc2ccccc2s1 | -17.7% | –
O=C(O)c1ccc(COCC(F)(F)F)cc1 | -1.27% | –
COc1ccc(CN2C(=O)C(NC(=O)c3cccc(C)c3)(C(F)(F)F)N=C2c2ccccc2)cc1 (configuration not stated) | -6.05% | –
CC1=C(C(=O)Nc2ccccc2)C(c2ccc(C)cc2)n2nc(SCc3ccccc3C)nc2N1 (configuration not stated) | 6.65% | –
CC(C)N1CCC(NC(=O)Nc2ccccc2)CC1 | -0.391% | –
CC(=O)c1nn(-c2cccc(Br)c2)cc1C(=O)c1cccc2ccccc12 | -21.6% | –
COc1ccc(-c2nc(CCNC(=O)c3ccc(Br)o3)cs2)cc1 | -57.5% | –
O=C(Nc1nnc(Cc2ccccc2)s1)c1cnccn1 | 22.7% | –
COc1ccc(-c2csc(NC(=O)COC(=O)c3ccc(Br)o3)n2)cc1 | – | 0.794 µM (active)
Cc1nc2ccc(S(=O)(=O)NC(C(=O)NCc3ccccc3Cl)C(C)C)cc2s1 (configuration not stated) | 12.8% | –
CCc1cc(C(c2ccccc2OC)N2CCOCC2)c(NC(=O)c2ccccc2)s1 (configuration not stated) | -19.6% | –
CCOc1nc(-c2ccc(OC)cc2)ccc1-c1noc(-c2cc(OC)c(OC)c(OC)c2)n1 | -12.6% | –
N#Cc1c(NC(=O)CCCl)sc2c1CCCCC2 | 3.56% | –
C=CC(C1=CC(=O)C=CC1=O)c1ccc(O)cc1 (configuration not stated) | 3.3% | –
Nn1c(SCC(=O)Nc2nccs2)nncc1=O | 22.1% | –
Cc1ccc(S(=O)(=O)c2nnn3c2nc(N2CCN(c4ccccc4F)CC2)c2cc(Cl)ccc23)cc1C | -3.67% | –
CCc1cccc(C)c1Nc1c(-c2ccc(N(C)C)cc2)nc2ncccn12 | 26% | –
Cc1cnc(NC(=O)C2CCCC2)s1 | – | 14.1 µM (active)
CC(=O)N1CCc2cc(Br)cc(S(=O)(=O)CCC(=O)NCCc3ccc(Cl)cc3)c21 | -6.16% | –
COc1ccc(C(=O)Nc2onc3c2CCCC3)cc1 | – | 0.794 µM (active)

SMILES | activity change, positive = activation | Potency
NC(=O)c1ccccc1NC(=O)c1ccccc1F | 10.5% | –
COc1ccccc1N1CCN(c2ncnc3onc(-c4cccc(Cl)c4)c23)CC1 | -0.084% | –
O=C(Nc1ccc2c(c1)CCC2)c1ccc(Br)s1 | – | 5.62 µM (active)
COc1ccc(C(=O)NC(=S)Nc2ccc(N3CCCC3)cc2)cc1OC | -14.4% | –
CC(C)C(=O)OCC(=O)Nc1ccc2c(c1)CCC2 | 10.6% | –
CC(C)C(=O)Nc1ccc(C(=O)NNC(=O)c2cccs2)cc1 | 15.1% | –
O=C(NCCc1ccccc1)c1ccc2c(c1)N(Cc1ccccc1)C(=O)c1ccccc1S2(=O)=O | 4.46% | –
CC(=O)Nc1cccc(C(=O)Nc2nc(C)cs2)c1 | 2.64% | –
CCOc1ccc(NC(=O)N(CC(C)C)CC(C)C)cc1 | -13.7% | –
FC(F)Oc1ccc(NC(=S)NCc2ccco2)cc1Cl | 22.7% | –
COc1ccccc1-c1nnc(C2CCN(C(=O)c3ccc(Cl)cc3)CC2)o1 | -12.1% | –
O=C(Nc1nncs1)c1ccccc1NS(=O)(=O)c1cccs1 | -4.37% | –
COc1ccc2c(c1)CCc1c(C(=O)N3CCCC3)noc1-2 | – | 17.8 µM (active)
COc1cccc(CNC(=O)C(NS(=O)(=O)c2ccc3nc(C)sc3c2)C(C)C)c1 (configuration not stated) | -7.88% | –
CSc1ccc(CCNC(=O)c2cnn(-c3ccccc3)c2-n2cccc2)cc1 | -6.66% | –
CC(=O)c1c(C)n(S(=O)(=O)c2ccc(Cl)cc2)c2ccc(NS(=O)(=O)c3ccc(Cl)cc3)cc12 | -11.3% | –
S=C(Nc1ccc(Br)cc1Cl)NC1CCN(Cc2ccccc2)CC1 | -68.5% | –
COCc1nnc(NC(=O)c2ccc3c(c2)OCO3)s1 | – | 14.1 µM (active)
Cc1ccnc(Nc2nc3ccccc3s2)n1 | – | 3.55 µM (active)
Cc1ccc(NC(=O)c2csc3c2CCCC3)cc1 | – | 4.47 µM (active)
COc1cc(OC)c(C(=O)Nc2ccc(N(C)C)cc2)cc1OC | -2.79% | –
CCC(=O)NC(=S)Nc1ccc(NC(=O)c2ccco2)c(Cl)c1 | -1.02% | –
Cc1ccnc(NC(=O)c2ccc(NC(=O)c3ccco3)cc2)c1 | – | 10 µM (active)

SMILES | activity change, positive = activation | Potency
N=c1oc2ccccc2cc1C(=O)N/N=C/c1ccccc1 | -26.9% | –
CCOCCCNC(=O)c1cn(CC)c2ccc(S(=O)(=O)N3CCc4ccccc4C3)cc2c1=O | -7.64% | –
COc1ccc(CCNc2nc3c(-c4cccc(F)c4)nnn3c3ccccc23)cc1OC | -4.52% | –
COC(=O)c1sc2ncccc2c1-n1c(C)ccc1C | 6.92% | –
O=C(Nc1cccc(-c2nc3ncccc3o2)c1)c1ccco1 | -8.65% | –
COc1ccc(OCc2cccc(C(=O)N3CCCC3)c2)cc1 | – | 2.51 µM (active)
S=C(Nc1cccc(Cl)c1)Nc1ccc2cn[nH]c2c1 | 27.5% | –
O=C(CSc1ncc(S(=O)(=O)c2ccc(Br)cc2)c(=O)[nH]1)Nc1ccc2c(c1)OCCO2 | -4.42% | –
COc1ccc(NC(=O)C2CCN(c3ccc(Sc4ccc(C)cc4)nn3)CC2)c(OC)c1 | – | inactive
Cc1cc(C)c(NC(=O)c2cc3sc(Cl)cc3n2C)c(C)c1 | -5.94% | –
COc1ccc(CCNC(=O)c2cc(=O)c3c(C)cc(C)cc3o2)cc1OC | 3.1% | –
O=C(C(=O)N1CCc2ccccc2C1)N1CCc2ccccc2C1 | 10.9% | –
Cc1ccc(-c2nc(CS(=O)(=O)CC(=O)NCc3ccccc3Cl)c(C)o2)cc1 | 5.89% | –
Cc1ccc(NC(=O)CN2CCC(C(N)=O)CC2)cc1[N+](=O)[O-] | 8.3% | –
O=C(Nc1ccc(-c2nnc(-c3ccccc3)o2)cc1)C1CCCO1 (configuration not stated) | – | 3.55 µM (active)
OC(c1nnc(-c2ccccc2)o1)c1cccs1 (configuration not stated) | -2.46% | –
Cc1ccc(NC(=S)Nc2ncccc2C)c(C)c1 | – | 12.6 µM (active)
CCOc1cc(C2c3c(-c4ccc(Br)cc4)n[nH]c3C(=O)N2c2ccc(Cl)cc2)ccc1O (configuration not stated) | -31.4% | –
O=C(c1cnn2ccccc12)N1CCc2ccccc21 | – | 11.2 µM (active)
O=C(Nc1ccc(Cl)cn1)c1ccc2c(c1)OCCO2 | – | 2.51 µM (active)
CCN1CCN(c2cc(C)c3cc(NC(=O)c4cc(Cl)ccc4OC)ccc3n2)CC1 | -12.2% | –
